Most compounds without a hit are left out; they make up all but 2.4% or so of the library.
POLB inh = blocks human DNA polymerase beta activity | Potency, µM (series often up to 114 µM), inactives show top-dose activity change, negative = inhibition, usual class: inhibitors | AID 485314 | 1.3% of 340,000 active | Pol beta primer extension/strand displacement, fluorescence kinetic | P06746; further: on the % scale 0 is the no-effect control and ±100 the full control effect
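Kinetic readout of DNA synthesis with strand displacement by Pol beta. Compound and 10 nM enzyme sit 15 min at room temperature; 50 nM substrate starts the reaction, read immediately and at 10 min.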
Pol iota inh = inhibitors of human DNA polymerase iota. 1% of 390,000 active. Pol iota fluorescent replication assay, 10 min. AID 588590. Potency, µM (series often up to 115 µM), for the others: at the highest dose activity, negative = inhibition, hits mostly inhibitors. Q9UNA4
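Pol iota at 10 nM preincubated 15 min with compounds at room temperature; reaction started with fluorescent substrate, 50 nM final. Fluorescence read kinetically at 0 and 10 min; buffer-only wells as negative control.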
FEN1 inh = blocks human flap endonuclease 1. Recombinant FEN1 flap cleavage, fluorescence, 15 min. Potency, µM (series often up to 114 µM), for inactives: at the highest dose activity change, negative = inhibition, hits mostly inhibitors. 0.35% of 390,000 active. P39748; further: on the % scale 0 is the no-effect control and ±100 the full control effect; nearly all actives have a fitted effect of over 65% in size
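Read-out was taken twice, immediately and after 15 min, following addition of 50 nM substrate to 10 nM FEN1 that had sat with test compound for 15 min at room temperature. Curves came from a four-parameter Hill model.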
TDP1 inh = blocks human tyrosyl-DNA phosphodiesterase 1; Q9NUW8; recombinant TDP1, AlphaScreen DNA substrate cleavage; Potency, µM (top dose mostly 130 µM), for inactives: at the top dose activity change, negative = inhibition, usual class: inhibitors; 0.28% of 350,000 active; further: on the % scale 0 is the no-effect control and ±100 the full control effect; nearly all actives have a fitted effect of over 40% in size
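Steps: enzyme plus compound, 15 min RT; add biotin/phosphotyrosine-FITC oligonucleotide (15 nM final), react 5 min; add donor/acceptor beads (10 ug/ml final), 10 min; read AlphaScreen. Tdp1 at 1 nM final.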
POLH inh = blocks human DNA polymerase eta activity; Potency, µM (doses to about 114 µM), for the others: at the top dose activity change, negative = inhibition, hits mostly inhibitors; recombinant Pol eta, fluorescent DNA replication assay; Q9Y253; 1.2% of 390,000 active; AID 588591; further: on the % scale 0 is the no-effect control and ±100 the full control effect
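Pol eta (10 nM) was preincubated with compounds for 15 min at room temperature, after which fluorescent replication substrate (50 nM final) was added to start the reaction. Fluorescence was read kinetically at 0 and 10 min.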
Pol kappa inh = blocks human DNA polymerase kappa activity. Potency, µM (top dose mostly 107 µM), for the others: at the highest dose activity, negative = inhibition, hits mostly inhibitors. AID 588579. 0.53% of 400,000 active. purified Pol kappa, fluorescent DNA synthesis assay, 10 min. Q9UBT6; further: on the % scale 0 is the no-effect control and ±100 the full control effect
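First, compounds were pin-transferred onto 10 nM Pol kappa. After 15 min at room temperature, substrate was added to 50 nM final. Fluorescence was then measured kinetically at 0 and 10 min.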
Active calls of the source: *; u = inconclusive; x = no result given; ! = not confirmed by another sample; [ ] = dose if it differs, or a comment. The call rests on the fitted dose curve; in most records, active means well fitted curve in the direction sought with a large enough effect; inconclusive means small, poorly fitted or top-dose-only effect, or another doubt; inactive means no such curve, though single readings can be large; an effect the other way counts as inactive or inconclusive. Potency means the concentration at half of the fitted maximal effect.

SMILES | POLB inh | Pol iota inh | FEN1 inh | TDP1 inh | POLH inh | Pol kappa inh
C/C=C/C/C=C/CCC(=O)[C@H]1O[C@H]1C(N)=O | x | x | x | 7% | x | 3%[19.4 µM]
CS(=O)(=O)N1CCC2(CCCN(c3ccncc3)C2)CC1 | x | x | x | x | x | -1%[60.1 µM]
Cc1cc(C)n(/N=C/c2ccco2)c(=O)c1C#N | 40µM* | u | -2% | 1% | -16% | -13%
CCNC(=O)CSc1ncnc2sccc12 | u | u | 4% | 1% | 22µM* | -17%
CCCCSc1ccc2nc(-c3ccc(C#N)cc3)cn2c1 | 4% | 2% | -14% | -1% | -6% | -16%
COC(=O)c1ccccc1NC(=O)CSc1nc(O)c(-c2ccccc2)c(=O)[nH]1 | u | 84% | 5% | x | u | -19%
Cc1cc2c(cc1C)C(=O)C(=O)N2 | x | 9% | 5% | x | -8% | -13%
CCOc1ccc(NC(=O)CCC(=O)NNC(=O)COc2ccc(C)cc2Br)cc1 | u | 71µM* | -6% | -5% | -8% | 4%
CCC(CO)[n+]1c(C)cc(/C=C2\Sc3ccccc3N2Cc2ccccc2)cc1C (configuration not stated) | u | 38% | 50µM* | 4% | u | -40%
Cc1cccc(OCCn2nnc3sc4c(c3c2=O)CCCC4)c1 | 20µM* | u | -13% | -2% | x | -24%
Cc1cc(NC(=O)/C=C/c2ccco2)ccc1NC(=O)c1ccccc1 | -2% | 4% | 1% | -8% | -11% | 5%
COC(=O)Cc1[nH]n(-c2nc3ccccc3s2)c(=O)c1C(C)=O | -9% | u | 0% | x | -10% | -11%
Oc1ccccc1/C=N/Nc1nn[nH]n1 | -2% | 31% | 13% | 7% | -5% | 6%
CC(=O)c1ccc(S(=O)(=O)N2CCN(C(C)=O)CC2)cc1 | -29% | 110% | 0% | -3% | 22µM* | -14%
CC1=C(C(=O)OCc2ccc3nsnc3c2)N2C(=O)[C@@H](NC(=O)OCc3ccc4nsnc4c3)[C@H]2SC1 | x | u | 1% | x | x | -39%
COc1ccc(Nc2nc(N3CCCC3)nc3ccccc23)c(OC)c1 | 20µM* | u | 50µM* | -2% | -18% | -21%
O=C(C[n+]1cc(Br)cc2ccccc21)c1ccc(O)c(O)c1 | x | u | 0% | x | x | 2.8µM*
COc1cc(NC(=O)CSc2ncc(S(=O)(=O)c3ccc(Br)cc3)c(=O)[nH]2)cc(OC)c1 | 50µM* | u | 9% | -3% | u | -17%
Cc1ccc(-n2c(SCC(=O)Nc3ccc4c5c(cccc35)CC4)nc(O)cc2=O)cc1 | 35µM* | -28% | -5% | 1% | -12% | -24%
CN=C(NC#N)NCCSCc1csc(N=C(N)N)n1 | x | x | x | 9% | x | -2%[19.4 µM]
O=C(O)/C=C/C(=O)Nc1ccc(Oc2ccc(NC(=O)/C=C/C(=O)O)cc2)cc1 | 40µM* | x | x | -8% | x | x
Cc1cccc(C)c1NC(=O)CSCC(=O)c1ccc(O)c(O)c1 | -26% | 20µM* | -7% | 5% | u | -40%
O=C1CC(c2ccco2)CC2=C1C(c1ccc(O)cc1)n1nc(C(F)(F)F)nc1N2 (configuration not stated) | x | 0% | 6% | 8% | x | 7%
COC(=O)c1c(NC(=O)/C=C/C(=O)O)sc(C)c1-c1ccc(C(C)C)cc1 | -5% | 21% | -1% | 5% | 79µM* | -17%
Cc1ccc(S(=O)(=O)/N=C2\C=C(Nc3cccc(C(=O)O)c3)C(=O)c3ccccc32)c(C)c1 | u | 5µM* | 71µM* | 9% | 22µM* | -17%
Cc1ccc(SC/C(O)=C(\C#N)c2nc3ccccc3s2)cc1 | 2% | 4% | 0% | 6% | -1% | -7%
O=C(Nc1ccc2nc(-c3ccco3)c(-c3ccco3)nc2c1)N1CCCCCC1 | 2.2µM* | 3.2µM* | 50µM* | x | 10µM* | 7.1µM*
COc1ccc(C(=O)CCC(=O)Nc2cc(Cl)c(O)c(Cl)c2)cc1 | 28µM* | 45µM* | -16% | x | 22µM* | u
